Results: PubChem BioAssay
Activity calls are given as the source filed them. Unless noted, how the calls were made is not given here.

Key:
[1] = test system: Wnt5a (protein binding on small-molecule microarray); experiment: Wnt5a binders on small-molecule microarray, primary screen, biophysical, 635/667 nm fluorescence (AID 1142); conditions: 635 nm fluorescence, higher = more signal;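 further: fluorescence read at 667 nm with signal to noise per printed feature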
[2] = cell viability in Huh7 cells, primary screen, cytotoxicity control for HCV replication inhibitor project, CellTiter-Glo luminescence, basal, 48 h (AID 1143); conditions: Huh7 HCV replicon, higher = more signal, called active from +8 up or from −8 down;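 further: Huh7 hepatoma cells carrying a hepatitis C replication reporter with no stimulus; test concentration not given here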
[3] = P. aeruginosa biofilm formation inhibitors, primary screen, PAO1 strain, BacTiter-Glo luminescence, LB-PBS (AID 1144); conditions: 12 h, higher = more signal
[4] = CREB reporter modulators without forskolin, primary screen, cell-based, PC12, CRE-LacZ reporter, unstimulated (AID 1145); conditions: no forskolin, luminescence, 4.5 h, higher = more signal, called active from +8 up or from −8 down
[5] = CREB reporter modulators under forskolin, primary screen, cell-based, PC12, CRE-LacZ reporter, forskolin-stimulated (AID 1146); conditions: luminescence, 4.5 h, higher = more signal, called active from +8 up or from −8 down;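 further: PC12 cells with 6xCRE LacZ reporter stimulated by forskolin 10 µM; beta-galactosidase reporter signal reflecting CREB driven transcription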
[6] = target: Streptavidin (Streptomyces avidinii) (UniProt P22629); experiment: streptavidin binders on small-molecule microarray, primary screen, artefact control for SMM compound annotation, biophysical, 635/667 nm fluorescence (AID 1147); conditions: streptavidin binding, higher = more signal;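 further: signal reflects streptavidin binding to arrayed compounds as a control protein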
[7] = small-molecule binders of probe aInhba, primary screen, biochemical, small-molecule microarray, 635/667 nm fluorescence (AID 1148); conditions: higher = more signal;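 further: score merges 667nm spot fluorescence with signal-to-noise for antibody binding to printed compounds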
Torsin-1A (Homo sapiens) [8] = target: Torsin-1A (Homo sapiens) (UniProt O14656); experiment: torsin A binders from cell lysate, primary screen, small-molecule microarray, wild-type, 635/667 nm (AID 1149); conditions: COS7 hTOR1A-WT lysate, 635 nm fluorescence, higher = more signal
Torsin-1A (Homo sapiens) [9] = target: Torsin-1A (Homo sapiens) (UniProt O14656); experiment: small-molecule binders of mutant TOR1A in lysate, primary screen, cell lysate, small-molecule microarray, COS7 lysate, 635/667 nm fluorescence (AID 1150); conditions: COS7 hTOR1A mutant lysate, 635 nm fluorescence, higher = more signal;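 further: score pools 667 nm emission and signal to noise measuring lysate protein binding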
[10] = test system: Sonic hedgehog protein (Shh); experiment: small-molecule binders of Shh protein, primary screen, biochemical, small-molecule microarray, 635/667 nm fluorescence (AID 1151); conditions: small-molecule microarray binding, 635 nm fluorescence; higher = more signal;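 further: Shh protein binding to compounds spotted on small-molecule microarray slides; score combines spot fluorescence intensity with signal-to-noise across triplicate slides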
[11] = E. coli DRC41 culture turbidity changes, primary screen, E. coli filamentation inducer project, strain DRC41, OD650, 48 h (AID 1152);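 further: E. coli MC1000 strain DRC41 lacking acrAB efflux pump and sulA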; conditions: E. coli DRC41 (acrAB sulA), higher = more signal, called active from +8 up or from −8 down
[12] = small-molecule binders of probe aLefty1, primary screen, biochemical, small-molecule microarray, 635/667 nm fluorescence (AID 1153); conditions: higher = more signal;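 further: score merges spot fluorescence with signal-to-noise ratio from the scanned slide images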
[13] = PSAC antagonists in infected red cells, primary screen, cell-based, P. falciparum Indochina, OD700, 1 h (AID 1154); conditions: P. falciparum Indochina infected RBC osmotic lysis, higher = more signal, called active from +8 up or from −8 down
[14] = PSAC antagonists in infected red cells, primary screen, cell-based, P. falciparum Indochina, OD700, 2 h (AID 1155);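 further: lysis reports solute entry through the parasite surface anion channel PSAC; channel blockers reduce lysis of infected cells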; conditions: P. falciparum Indochina infected erythrocytes, osmotic lysis OD700; higher = more signal, called active from +8 up or from −8 down
[15] = osmotic lysis modulators in infected erythrocytes, primary screen, PSAC antagonist project, cell-based, P. falciparum Indochina, OD700, 3 h (AID 1156); conditions: higher = more signal, called active from +8 up or from −8 down
[16] = PSAC antagonists in infected red cells, primary screen, cell-based, P. falciparum Indochina, OD700, 18 h (AID 1157); conditions: P. falciparum Indochina infected erythrocytes, osmotic lysis OD700, 18 h; higher = more signal, called active from +8 up or from −8 down
[17] = modulators of S6 phosphorylation in cells, primary screen, cell-based, A549, cytoblot, luminescence, serum-stimulated (AID 1158); conditions: A549 phospho-S6 cytoblot, 5 h, higher = more signal;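 further: serum-stimulated A549 lung adenocarcinoma cells; signal is phosphorylated S6 detected by cytoblot immunostaining with HRP secondary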
[18] = target: NADPH oxidase 2 (Homo sapiens) (UniProt P04839); experiment: NOX2-dependent H2O2 signal modulators, primary screen, NOX inhibitor project, cell-based, HEK293-NOX2, PMA-stimulated, Amplex Red fluorescence (AID 1159); conditions: 45 min, higher = more signal, called active from +8 up or from −8 down; further: test concentration not given here
[19] = target: NADPH oxidase 4 (Homo sapiens) (UniProt Q9NPH5); experiment: NOX4-dependent H2O2 signal modulators, primary screen, NOX inhibitor project, cell-based, HEK293-NOX4, tetracycline-induced, Amplex Red fluorescence (AID 1160); conditions: 45 min, higher = more signal, called active from +8 up or from −8 down
[20] = target: NADPH oxidase 5 (Homo sapiens) (UniProt Q96PH1); experiment: NOX5-dependent H2O2 signal modulators, primary screen, NOX inhibitor project, cell-based, HEK293-NOX5, Amplex Red fluorescence (AID 1161); conditions: HEK293-NOX5, ionomycin, 45 min, higher = more signal
Chain of NADPH oxidase 5 (Homo sapiens) (Q96PH1 whole entry, looked up): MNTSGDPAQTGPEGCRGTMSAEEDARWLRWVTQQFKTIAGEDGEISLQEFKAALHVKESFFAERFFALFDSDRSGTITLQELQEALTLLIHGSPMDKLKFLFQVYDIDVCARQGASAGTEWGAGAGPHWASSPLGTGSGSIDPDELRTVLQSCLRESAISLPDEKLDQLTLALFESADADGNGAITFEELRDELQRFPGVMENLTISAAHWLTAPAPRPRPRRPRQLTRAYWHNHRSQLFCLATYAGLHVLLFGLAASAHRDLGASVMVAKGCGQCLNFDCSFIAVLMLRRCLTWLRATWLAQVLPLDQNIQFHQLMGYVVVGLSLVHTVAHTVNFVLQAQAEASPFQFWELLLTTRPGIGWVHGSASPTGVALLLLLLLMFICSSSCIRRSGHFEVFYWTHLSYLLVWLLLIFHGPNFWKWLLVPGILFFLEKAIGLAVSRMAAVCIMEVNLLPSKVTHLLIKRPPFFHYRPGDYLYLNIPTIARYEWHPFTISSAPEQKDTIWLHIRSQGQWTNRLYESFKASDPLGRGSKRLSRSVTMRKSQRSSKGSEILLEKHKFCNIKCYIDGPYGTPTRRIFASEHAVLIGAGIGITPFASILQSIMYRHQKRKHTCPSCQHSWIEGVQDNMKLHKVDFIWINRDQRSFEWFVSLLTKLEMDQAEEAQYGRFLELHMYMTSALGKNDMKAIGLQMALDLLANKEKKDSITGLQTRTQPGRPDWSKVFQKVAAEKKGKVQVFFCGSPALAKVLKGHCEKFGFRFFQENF

Chain of Streptavidin (Streptomyces avidinii) (P22629 whole entry, looked up): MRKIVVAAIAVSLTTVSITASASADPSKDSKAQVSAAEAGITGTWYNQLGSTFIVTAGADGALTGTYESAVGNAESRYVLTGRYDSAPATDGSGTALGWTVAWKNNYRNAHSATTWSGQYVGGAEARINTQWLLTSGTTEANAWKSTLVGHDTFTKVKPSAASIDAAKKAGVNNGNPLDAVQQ
Chain of Torsin-1A (Homo sapiens) (O14656 whole entry, looked up): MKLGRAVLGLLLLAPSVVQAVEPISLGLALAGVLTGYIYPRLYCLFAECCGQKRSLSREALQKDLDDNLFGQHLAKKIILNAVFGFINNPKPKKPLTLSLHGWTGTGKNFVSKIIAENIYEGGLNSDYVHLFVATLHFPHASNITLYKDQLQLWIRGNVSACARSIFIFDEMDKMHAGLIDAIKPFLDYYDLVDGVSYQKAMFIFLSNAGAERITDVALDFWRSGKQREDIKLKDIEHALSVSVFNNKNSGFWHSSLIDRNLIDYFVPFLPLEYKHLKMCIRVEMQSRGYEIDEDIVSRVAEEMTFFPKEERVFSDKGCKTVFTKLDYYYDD
Chain of NADPH oxidase 4 (Homo sapiens) (Q9NPH5 whole entry, looked up): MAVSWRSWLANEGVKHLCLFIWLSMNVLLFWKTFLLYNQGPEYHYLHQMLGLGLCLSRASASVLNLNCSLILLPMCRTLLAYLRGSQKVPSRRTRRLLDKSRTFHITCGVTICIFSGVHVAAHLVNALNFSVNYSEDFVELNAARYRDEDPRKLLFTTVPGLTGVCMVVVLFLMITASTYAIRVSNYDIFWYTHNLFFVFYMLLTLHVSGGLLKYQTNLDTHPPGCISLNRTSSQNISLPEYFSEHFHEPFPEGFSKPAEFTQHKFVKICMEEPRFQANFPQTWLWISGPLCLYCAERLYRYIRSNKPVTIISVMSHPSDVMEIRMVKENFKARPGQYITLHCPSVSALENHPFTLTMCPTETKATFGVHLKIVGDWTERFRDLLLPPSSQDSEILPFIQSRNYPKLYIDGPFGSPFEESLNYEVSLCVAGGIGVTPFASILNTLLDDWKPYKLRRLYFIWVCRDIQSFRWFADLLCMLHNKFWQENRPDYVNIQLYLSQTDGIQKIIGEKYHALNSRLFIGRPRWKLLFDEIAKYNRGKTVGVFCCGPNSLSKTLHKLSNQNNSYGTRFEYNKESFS
Chain of NADPH oxidase 2 (Homo sapiens) (P04839 whole entry, looked up): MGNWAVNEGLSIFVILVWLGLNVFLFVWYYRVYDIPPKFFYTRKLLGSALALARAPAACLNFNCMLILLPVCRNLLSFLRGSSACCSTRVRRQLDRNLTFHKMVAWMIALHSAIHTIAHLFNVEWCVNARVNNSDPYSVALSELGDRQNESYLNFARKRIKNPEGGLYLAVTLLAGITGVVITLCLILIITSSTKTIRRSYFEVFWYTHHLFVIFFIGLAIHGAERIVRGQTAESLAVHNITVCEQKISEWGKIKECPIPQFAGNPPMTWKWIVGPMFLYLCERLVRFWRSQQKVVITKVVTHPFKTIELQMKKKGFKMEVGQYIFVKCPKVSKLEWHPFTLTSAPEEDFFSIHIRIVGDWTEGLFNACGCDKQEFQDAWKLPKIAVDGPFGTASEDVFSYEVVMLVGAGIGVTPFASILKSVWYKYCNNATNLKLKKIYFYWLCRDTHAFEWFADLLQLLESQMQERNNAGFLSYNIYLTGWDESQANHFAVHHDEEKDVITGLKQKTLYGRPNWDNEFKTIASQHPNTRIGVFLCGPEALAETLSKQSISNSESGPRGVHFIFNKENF

Structure (SMILES)	composite z-score [1]	z-score [2]	z-score [3]	z-score [4]	z-score [5]	composite z-score [6]	composite z-score [7]	composite z-score (Torsin-1A (Homo sapiens) [8])	composite z-score (Torsin-1A (Homo sapiens) [9])	composite z-score [10]	z-score [11]	composite z-score [12]	z-score [13]	z-score [14]	z-score [15]	z-score [16]	z-score [17]	z-score [18]	z-score [19]	z-score [20]
O=C1C=C[C@@H](O)[C@@H]2[C@@H]3C(=O)N(Cc4ccccc4)C(=O)[C@@H]3CC[C@@H]12	-0.0088	-0.122 (inactive)	-0.158 (inactive)	-0.566 (inactive)	-0.768 (inactive)	0.222	-0.128	0.418	0.376	0.632	0.763 (inactive)	-0.0145	0.09 (inactive)	0.201 (inactive)	0.853 (inactive)	-0.0165 (inactive)	0.09	0.808 (inactive)	0.553 (inactive)	0.455
CON=C(C)CCN1CCc2nc(-c3ccccc3)c(-c3ccccc3)cc2C1	-0.0635	-4.2 (inactive)	-0.925 (inactive)	2.22 (inactive)	-0.55 (inactive)	1.33	-0.05	0.254	0.007	0.872	-0.944 (inactive)	-0.0303	3.74 (inactive)	1.17 (inactive)	1.69 (inactive)	0.808 (inactive)	-0.0181	-6.35 (inactive)	-2.6 (inactive)	-6.68
COC(=O)[C@H](C)NC(=O)CCC1CC(OC(=O)NCc2ccc3c(c2)OCO3)CC2(CCCC(COC(=O)NCCC(C)C)O2)O1 (stereo not given in full)	0.151	-2.02 (inactive)	-0.174 (inactive)	-0.706 (inactive)	-1.22 (inactive)	0.232	-0.224	0.245	0.593	1.13	-1.06 (inactive)	0.0774	19.8 (active)	4.71 (inactive)	0.3 (inactive)	0.638 (inactive)	0.392	0.738 (inactive)	0.437 (inactive)	0.284
CCN1C(=O)[C@H]2[C@H]3[C@H](O)[C@H](O)CC(=NNC(=O)OCc4ccccc4)[C@@H]3CC[C@H]2C1=O	0.0743	0.235 (inactive)	0.511 (inactive)	-0.746 (inactive)	-0.506 (inactive)	0.131	-0.0986	-0.425	0.151	0.475	-0.0098 (inactive)	0.122	-0.0022 (inactive)	-0.51 (inactive)	-0.698 (inactive)	-0.0637 (inactive)	-0.376	0.424 (inactive)	0.525 (inactive)	0.296
CSCC[C@@H]1NC(=O)CC=C[C@@H](C)COC(=O)[C@H](C)COC1=O	0.624	-1.67 (inactive)	-1.66 (inactive)	0.163 (inactive)	-0.925 (inactive)	-0.918	-0.17	3.64	3.77	2.45	0.832 (inactive)	-0.321	-0.274 (inactive)	-1.3 (inactive)	-0.92 (inactive)	-1.58 (inactive)	2.08	-1.01 (inactive)	0.384 (inactive)	0.515
CCOC(=O)CCN1C(=O)[C@H]2[C@H]3[C@H](O)[C@H](O)CC(=NO[C@@H]4O[C@H](CO)[C@@H](O)[C@H](O)[C@H]4O)[C@@H]3CC[C@H]2C1=O	0.231	-0.784 (inactive)	1.24 (inactive)	-0.748 (inactive)	1.17 (inactive)	0.036	0.0173	1.87	1.12	1.62	0.998 (inactive)	0.121	3.62 (inactive)	0.155 (inactive)	1.31 (inactive)	0.82 (inactive)	-0.235	-2.95 (inactive)	0.332 (inactive)	-2.16
CCN1C(=O)[C@H]2[C@H]3[C@H](O)[C@H](O)CC(=NO[C@@H]4O[C@H](COC(C)=O)[C@@H](OC(C)=O)[C@H](OC(C)=O)[C@H]4OC(C)=O)[C@@H]3CC[C@H]2C1=O	0.352	0.772 (inactive)	1.22 (inactive)	-0.882 (inactive)	0.171 (inactive)	0.0251	-0.0221	0.331	0.0248	1.03	0.59 (inactive)	0.227	0.202 (inactive)	0.195 (inactive)	-0.519 (inactive)	0.319 (inactive)	-0.639	0.357 (inactive)	0.722 (inactive)	-0.0344
CO[C@@H]1C=CCC(=O)N[C@@H](C)C(=O)OC[C@@H](OC)[C@H](C)C=CCC(=O)OC[C@H]1C	0.552	-0.0206 (inactive)	0.457 (inactive)	0.876 (inactive)	-0.384 (inactive)	-0.477	-0.157	2.58	2.21	2.06	0.0083 (inactive)	-0.149	-0.0896 (inactive)	0.233 (inactive)	0.442 (inactive)	0.205 (inactive)	0.15	-0.27 (inactive)	0.0964 (inactive)	-0.367
